The campaign covered roughly 69,000 compounds. About 8,600 (12%) showed an effect of 50% or more. The sample as a whole holds a higher share of strong results than the screen did.

In the assay the test system is Plasmodium berghei. Description: Screen against P. berghei liver stage (PbLuc), transformed with Luciferase, at 10uM. It counts as functional, HepG2. Conditions: tested at 10 uM.
Take `CN(C)c1ccccc1C(=O)N1CCOC2(CNCCOC2)C1` (stereo not drawn): the INHIBITION is on record as 8.53%. Under `CC(=O)N1CCO[C@@H]2CN(S(=O)(=O)c3cccs3)CC[C@@H]2C1` stands 21.6%. As to `Cc1cccc(CC2CCCN(C(=O)Cc3csc(C)n3)C2)n1` (stereo not drawn), the INHIBITION was -8.12%. Under `Cc1ccc2[nH]c(C(=O)N3CCCC3Cn3cccn3)cc2c1` (stereo not drawn) stands 16.8%.

For the molecule `Cc1nonc1CN1CC[C@@](O)(C2CCOCC2)[C@H](C)C1`, the INHIBITION is given as 47.7%.

Consider `c1cc(CCNc2ncnc3c2CCN(Cc2ccoc2)CC3)ccn1`, for which the INHIBITION is 12.8%. Under `O=C(c1n[nH]c2c1CCN(Cc1nccs1)C2)N1CCCC1` stands 18.1%; under `O=C(CSc1nc2c(cnn2CCO)c(=O)[nH]1)NC1CCCCC1`, 39.2%; under `Cc1nnc(CN(C)C2CCN(Cc3nnc(C4CCC4)o3)C2)n1C` (stereo not drawn), 40.9%.

With `COc1cc(CNC(C)Cn2cccn2)cc(OC)c1OC` (stereo not drawn), the INHIBITION is reported as 36.4%. Under `CC(C)[C@@H]1CN(C(=O)C2(c3ccccc3)CCN(C)CC2)C[C@H]1N(C)C` stands 39.4%; under `CC(C)CN1CC2(CCN(C(=O)C3CSC(C)(C)C(=O)N3)CC2)CC1=O` (stereo not drawn), 12%. Under `CCn1cc(Cl)c(C(=O)NCCCO)n1` stands 20.1%; under `CCn1cc(CN2CCCN(C(=O)CCc3cccs3)CC2)cn1`, 11.4%.

For the molecule `O=C(O)c1cnc(N2CCC(O)CC2)nc1COc1ccc(F)cc1`, the INHIBITION came to 46.1%. `CCn1ccnc1CNc1nccc(-c2c(C)nn(C)c2C)n1`: the INHIBITION came to -47.8%. Under `COc1cc(-c2nc3c([nH]2)CCCNC3=O)ccc1O` stands -53%; under `CCn1cnnc1C1CCN(C(=O)c2cc3c(s2)CCC3)CC1`, 61.3%. To `O=C(c1cnn(-c2ccccc2)n1)N1CCCC(n2cccn2)C1` (stereo not drawn) belongs 33.8%; to `Cc1noc(C2(C)CCCN(C(=O)C(C)C)C2)n1` (stereo not drawn), 12.8%.

For the molecule `Cc1[nH]c2ccc(CNc3cc(C(=O)NC(C)C)ccn3)cc2c1C`, the INHIBITION was 55.4%. To `CCC1(CO)CCCN(Cc2nccn2Cc2ccccc2)C1` (stereo not drawn) belongs -82.2%. To `COc1c(C2CCCN2Cc2nccn2C)c(C)nn1C` (stereo not drawn) belongs 22.8%; to `Cc1ccc(CN(C)C(C(=O)O)c2ccc3c(c2)OCO3)o1` (stereo not drawn), 8.51%; to `Cc1cc(N2CCN(C(=O)Cc3ccc4c(c3)OCO4)CC2)cc(C)n1`, 52.2%. Under `CC(c1nc(C2CC2)no1)N1CCN(CCCN2CCCC2=O)CC1` (stereo not drawn) stands -2.53%; under `O=C(Cc1ccc2c(c1)OCC2)Nc1nc(C(F)(F)F)n[nH]1`, 28.6%; under `COCCCNC(=O)CN(C)C(=O)c1ccc(-n2cccc2)cc1O`, 39.25%.

Consider `Cc1nc2cc(-c3nccn3C)nn2c(N2CCCC(O)C2)c1C` (stereo not drawn), for which the INHIBITION is recorded as 6.335%. Take `CN(C)S(=O)(=O)N1CC[C@]2(O)CCN(c3nc4ccccc4s3)C[C@@H]2C1`: the INHIBITION is 11.3%. To `COc1cc(CNCc2c(C(C)C)nn(C)c2N(C)C)ccn1` belongs 33.3%.

`CCSCCC(C)N(C)C(=O)c1cc(C)on1` (stereo not drawn): the INHIBITION turned out to be -93.6%. Under `CC(=O)N1CCCC1c1nnn2cc(Nc3ccccc3)ccc12` (stereo not drawn) stands 2.41%; under `COc1ccc2c(c1)CCCN(C(C)C(=O)NC(N)=O)C2` (stereo not drawn), 1.79%.

Consider `CNC(=O)C1CN(c2ccnc(C)n2)CCN(C2CCOCC2)C1` (stereo not drawn), for which the INHIBITION is 23%. To `COCCN1C(=O)[C@]2(CC[C@@H]3CN(C(=O)NC(C)C)C[C@@H]32)N=C1C` belongs 57.1%.

Take `CCc1nc(CN(C(C)=O)C2CCN(Cc3cnc(C)cn3)C2)no1` (stereo not drawn): the INHIBITION came out at 12.4%.

For `NC(=O)c1c(-c2ccc(Cl)cc2Cl)csc1NC(=O)CCC(=O)O`, the INHIBITION was found to be 44.9%. Under `Cn1ncc2c1NC(=O)CC2c1cccs1` (stereo not drawn) stands -3.77%. `COc1cc(N2CCC3(CCCN(Cc4ccccn4)C3)C2)ncn1` (stereo not drawn): the INHIBITION came to 84.7%. To `COc1cccc(-c2cc(C(=O)N3N=C(C)CC3(O)C(F)(F)F)[nH]n2)c1` (stereo not drawn) belongs 38.3%. On to `N#Cc1ccc(Oc2cc(F)c(CN3CCCC3)c(F)c2)nc1`, for which the INHIBITION is reported as 26%. Under `Cc1cnc2n(c1=O)C(CC(=O)NCc1ccc(F)cc1)CS2` (stereo not drawn) stands 18.3%. To `CCN1CCN(C)C(=O)C12CCN(Cc1ccsc1)CC2` belongs -9.74%; to `CNc1cc(C(=O)N2CCOC(C(=O)NC3CCCC3)C2)ccn1` (stereo not drawn), -23.4%. To `COc1ccc2c(c1)nc1n2[C@@H](CNC(=O)c2ccccn2)COC1` belongs 7.53%. With `O=C(NCCN1CCCCC1CO)c1cc(-c2ccccc2)on1` (stereo not drawn), the INHIBITION stood at -7.81%. Under `O=C(C1CCCC1)N1CCC(c2ccnc(Nc3cnccn3)n2)C1` (stereo not drawn) stands 22%; under `Cc1nn(CC(=O)N2CCN(Cc3cnn(C)c3C)CC2)cc1Br`, -5.92%; under `Cc1cccc(CNC2CC3(CCN(CCO)CC3)c3ccccc32)n1` (stereo not drawn), 52.1%. With `CC(C)c1nnc2n1CCN(C(=O)c1cccc(S(C)(=O)=O)c1)C2`, the INHIBITION is 45.7%. Take `O=C(C1CCCC1)N1CCC(C2CCN(Cc3ccc(Cl)cc3)C2)CC1` (stereo not drawn): the INHIBITION was 67.3%.

Regarding `O=C(C1CCOCC1)N1CCc2onc(COc3cccnc3)c2C1`, the INHIBITION is on record as 46.2%.

In the case of `Cc1nc(CO[C@@H]2CN(Cc3ccsc3)[C@@H]3COC[C@@H]32)cs1`, the INHIBITION is 14.1%. Under `c1cnc(N2CCC3(CCN(CC4CCCC4)CC3)C2)nc1` stands 28.4%; under `Cc1nn(CC(C)C)c(N(C)C)c1CNCCCNS(C)(=O)=O`, 42.1%. Under `CC(C)Nc1cc(N2CCC(n3cc(C4CC4)nn3)CC2)ncn1` stands 24.7%; under `CCc1cc2cc(OC)c(OC)cc2nc1SCCN1CCCCC1`, 43.4%; under `CNS(=O)(=O)c1ccc(CN2CCC(c3ccncc3)CC2)cc1`, 54.1%. For the molecule `CC(C)S(=O)(=O)NCc1cccnc1Oc1ccc(F)cc1F`, the INHIBITION stood at 56.3%.

In the case of `O=C(NCC1(COc2cnccn2)C[C@@H](O)[C@@H](O)C1)C1CCCC1` (stereo partly drawn), the INHIBITION worked out at -15.7%. With `O=C(O)CCc1cc2n(n1)CCCN(C(=O)c1cc3ccccc3s1)C2`, the INHIBITION is recorded as 67.9%.

For `CC(NC(=O)c1ccc(=O)n(C)c1)c1ccccc1-n1cccn1` (stereo not drawn), the INHIBITION is reported as 53.8%.

Regarding `O=C(Nc1ncnc2c1CCC2)c1ccc2c(c1)OCO2`, the INHIBITION is given as -19.7%. To `CCCNc1c(NC(=O)NCCCOC)c(=O)oc2ccccc12` belongs -13.6%. Take `O=C(O)c1ccn(-c2ccccc2NS(=O)(=O)c2cccc(Cl)c2F)n1`: the INHIBITION was 32.9%.

As for `O=c1c2sccc2nc2n1CCN(Cc1ccccc1C(F)(F)F)CC2`, the INHIBITION amounted to 92.9%. With `CNc1cc(N2CCCC2CNCc2cscn2)ncn1` (stereo not drawn), the INHIBITION was -2.35%.
